# Source: PubChem
# Only some compounds are listed: those with a hit (about 3.5% of all), similar ones and a draw of the others.
# FBW7 activator: activators of human E3 ligase FBW7. normalized activity (activation), % at 26.1 µM. AlphaScreen FBW7–phospho-cyclin E peptide binding, activator screen. Q969H0. 650,000 tested, 0.13% active; in the data active = normalized activity above about 1.9%;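 note: purified mutant Fbw7 with reduced substrate affinity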
# TEAD-YAP inh: TEAD-YAP interaction inhibition; 640,000 tested, 1.4% active; HEK-TIYL cells, TEAD-Gal4/YAP UAS-luciferase luminescence; inhibition, % at 9.12 µM; in the data active = inhibition above about 32%;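 note: 0% = median of test compound wells and 100% = reference inhibitor wells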
# MITF primary: blocks human microphthalmia-associated transcription factor. O75030. AlphaScreen MITF homodimerization, bead proximity signal. inhibition, % at 2.6 µM. 650,000 tested, 0.91% active; in the data active = inhibition above about 50%;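 note: 0% = vehicle wells with protein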
# GPR151 activ: activators of human GPR151 | AID 1508602 | activation, % at 11.2 µM | 650,000 tested, 1% active | Q8TDV0 | PathHunter beta-arrestin GPR151 cells, luminescence; in the data active = activation above about 4.9%;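 note: 0% = median of compound wells and 100% = cells with positive control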
# GPR151 conf act: confirmation of human GPR151 activators; shares compounds with GPR151 activ; GPR151 PathHunter beta-arrestin cells, luminescence, 90 min; % of EA-reagent control over plate median; activation, % at 11.2 µM; 6,700 tested, under 10 active; AID 1508609;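 active = mean percent activation across replicates above the confirmation screen cutoff of 4.91%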
# GPR119 ag: GPR119 activation, counter-screen for GPR151 activators | 6,700 tested, 0.3% active | GPR119 PathHunter beta-arrestin cells, luminescence, 90 min; 0 = compound-well median, 100 = enzyme-acceptor control | activation, % at 11.2 µM | shares compounds with GPR151 activ;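 active = mean percent activation in the counterscreen above 29.09%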;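 note: counterscreen on off-target GPR119 to flag nonselective hits from the GPR151 activator screen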
# Target sequence (Q8TDV5 whole entry, looked up): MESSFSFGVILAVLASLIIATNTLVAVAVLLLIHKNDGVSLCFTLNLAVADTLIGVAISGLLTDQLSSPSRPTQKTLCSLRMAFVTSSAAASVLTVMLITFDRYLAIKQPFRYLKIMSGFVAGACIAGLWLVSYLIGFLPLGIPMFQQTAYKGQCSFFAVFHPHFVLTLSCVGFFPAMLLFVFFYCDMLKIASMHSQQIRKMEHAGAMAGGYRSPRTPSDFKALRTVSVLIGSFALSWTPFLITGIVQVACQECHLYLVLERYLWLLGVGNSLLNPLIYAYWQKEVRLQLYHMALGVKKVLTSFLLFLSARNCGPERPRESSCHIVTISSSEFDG
# The depositor's hits bear a star; · = no result given; ! = not confirmed by another sample.
SMILES,FBW7 activator,TEAD-YAP inh,MITF primary,GPR151 activ,GPR151 conf act,GPR119 ag
COC(=O)c1c(-c2ccc(C)cc2)csc1NC(=S)NC(=O)c1ccncc1,0,4,-1,0,·,·
O=S(=O)(Nc1ccc(O)c(Br)c1)c1ccc(F)cc1,0,4,-2,0,·,·
O=C(Nc1nnc(-c2ccc3c(c2)OCCO3)o1)c1ccccc1Oc1ccccc1,0,9,1,-1,·,·
Clc1ccc(Nc2nc3nonc3nc2Nc2ccc(Br)cc2)cc1Cl,0,-2,-17,1,·,·
Nc1nnnn1/N=C\C=C\c1ccccc1,0,-17,10,9.2*,-1,-6
O=C(CCCCCNC(=O)c1ccccc1)N/N=C/c1ccccc1O,0,10,13,9.6*,1,11
CCN(CC)C(=O)C1CCCN(c2nc(Nc3ccc(NC(C)=O)cc3)c3ncn(CCN4CCCC4=O)c3n2)C1 (stereo not given),0,-1,-5,6.4*,0,-8
CS(=O)(=O)Nc1ccc(C(=O)NCCc2ccccc2)cc1,0,-35,8,5.7*,1,5
Cn1c(SCC(=O)NCCc2ccccc2)nnc1-c1ccncc1,0,5,5,6.1*,1,1
COc1ccccc1C(=O)Nc1ccnn1C1CCN(Cc2cccc(F)c2)CC1,0,14,-10,6.6*,0,-6
CC(=O)C1=C(O)C(=O)N(CCN2CCNCC2)C1c1ccccc1 (stereo not given),0,6,7,-2,·,·
O=C(COc1ccccc1)Nc1ccc(Cl)cn1,0,-19,-1,7.8*,0,-5
CCOC(=O)C1CCN(C(=O)/C=C/c2ccc([N+](=O)[O-])cc2)CC1,0,-13,14,0,·,·
Cc1ccnc(NC(c2cccc(C)n2)c2ccc3cccnc3c2O)c1 (stereo not given),0,19,26,-1,·,·
CCCCC1CCC(C(=O)OCC(=O)c2ccc(-c3ccc(Br)cc3)cc2)CC1 (stereo not given),0,9,4,6.6*,0,-4
C/C(=N\NC(=O)c1nnn(-c2nonc2N)c1C)c1ccc2ccccc2c1,0,-8,2,0,·,·
COc1ccc(-c2nc3c(c4c2C[C@H](c2ccccc2)OC4)CN(C(=O)N[C@@H](C)C(=O)OC(C)C)CC3)c(C)c1,0,·,-12,6.2*,0,3
O/N=C/c1cn(-c2ccccc2)nc1-c1ccc(F)cc1,1,-5,19,6.0*,-1,-15
CCOC(=O)C1=C(C)N(c2ccc(C)cc2)C(=O)/C1=C\c1ccc(O)cc1,0,-3,4,-2,·,·
COCCNC(=O)c1ccc(-c2cccc(N(C)C)c2)nc1N(C)C,0,-65,-8,0,·,·
CCOc1ccc(-n2c(SCC(=O)Nc3ccccc3)nc3sc4c(c3c2=O)CCCC4)cc1,0,1,-9,0,·,·
COc1cc2[nH]c(=S)nc(NCC(OC)OC)c2cc1OC,0,2,25,5.5*,0,0
CCCCOc1ccc(/C=C2\C(=O)ON=C2c2ccc(Cl)cc2)cc1,0,9,24,-1,·,·
CCOc1ccc2ccccc2c1C(=O)NCc1cccs1,1,2,9,-1,·,·
CCn1c2ccccc2n2c(=O)n(CC(=O)Nc3ccc4c(c3)OCO4)nc12,1,14,9,5.7*,1,2
SMILES,FBW7 activator,TEAD-YAP inh,MITF primary,GPR151 activ,GPR151 conf act,GPR119 ag
O=C(NCc1ccccc1F)c1cc2cc(Br)ccc2oc1=O,0,-1,0,5.9*,0,7
CCN(C(=O)Cn1cc(C(F)(F)F)cc(Cl)c1=O)c1cccc2ccccc12,0,15,11,1,·,·
Cc1ccc(NC(=O)CCc2c(C)nc3nc(CN)nn3c2C)cc1F,0,-4,9,-1,·,·
CCOc1ccc(C)cc1S(=O)(=O)n1c(C)nc2ccccc21,0,0,-3,7.2*,0,3
CCOC(=O)CSc1nc2c(c(=O)n1Cc1ccccc1)C1(CCCC1)Cc1ccccc1-2,1,-4,21,7.5*,0,12
CCOC(=O)C(O)C1CCCCC1=O (stereo not given),0,12,-2,0,·,·
O=C(CSc1nc2ccc(Nc3nc(N4CCOCC4)nc(N4CCOCC4)n3)cc2s1)NCC1CCCO1 (stereo not given),1,6,1,-1,·,·
COc1ccc(CCNC(=O)c2sc3nc(C)nc(N4CCCCC4)c3c2C)cc1OC,0,-3,0,25*,1,-1
CCOc1ccccc1N(CC(=O)Nc1ccc(S(=O)(=O)N2CCCCC2)cc1)S(=O)(=O)c1ccccc1,0,6,8,1,·,·
NC(=O)C1(N2CCCCC2)CCN(C(=O)NC2CCCCC2)CC1,0,5,10,5.4*,0,6
O=[N+]([O-])c1ccc(Nc2nc3ccccc3nc2NS(=O)(=O)c2ccccc2)cc1,1,4,18,3,·,·
COc1cccc(/C=N/NC(=O)c2ccc(O)cc2)c1O,0,21,-27,-1,·,·
CCOC(=O)C1=C(c2ccc(F)cc2)C(=O)c2ccccc2C1=O,-1,26,14,0,·,·
C=CCn1c(SCC(N)=O)nnc1-c1ccc(Br)cc1,1,0,19,6.2*,-1,-11
O=C(NCCC1=CCCCC1)c1cc(S(=O)(=O)NCCc2ccccc2)ccc1F,0,9,-8,9.7*,0,8
CCOc1ccc(-n2nc3ccc(NC(=O)c4ccc(OCc5ccc(Cl)cc5)c(OC)c4)cc3n2)cc1,0,-7,-4,1,·,·
CCCN(CCC)CCc1cccc2c1CC(=O)N2,0,-4,-9,12*!,0,-9
CCNc1ncc(C)c(NCc2cccc(C(F)(F)F)c2)n1,0,23,-5,3,·,·
O=[N+]([O-])c1c(N2CCCCC2)c([N+](=O)[O-])c2nsnc2c1N1CCCCC1,0,3,13,5.6*,-1,-10
COc1ccccc1CNC(=O)CSc1cc(C)[nH]c(=O)n1,0,1,-17,12*,0,7
CC(=O)OC[C@H]1O[C@@H](n2ccc(=O)[nH]c2=S)C(OC(C)=O)C1OC(C)=O (stereo not given in full),0,-1,-6,5.9*,0,-10
O=C(COc1ccc(Cl)cc1)NCCCS(=O)(=O)N1CCN(c2ncccn2)CC1,0,-9,2,7.5*,1,0
O=C(O)c1ccccc1C(=O)OCc1ccc(F)cc1F,0,3,-3,0,·,·
Cn1ccnc1SCc1cc(=O)c(OC(=O)c2ccccc2[N+](=O)[O-])co1,0,6,12,5.8*,0,0
CC(=O)c1cccc(NC(=O)CCNS(=O)(=O)c2ccc3c(c2)CCC(=O)N3)c1,0,-1,5,1,·,·
